# Test results from ChEMBL document CHEMBL3988442, “University of Dundee, Small-Polar-MMV Screening Library” (2021).
# Target: T1, Methionyl-tRNA synthetase, putative (Leishmania donovani (strain BPK282A1)) (UniProt E9BF75)
# T1 sequence (whole entry): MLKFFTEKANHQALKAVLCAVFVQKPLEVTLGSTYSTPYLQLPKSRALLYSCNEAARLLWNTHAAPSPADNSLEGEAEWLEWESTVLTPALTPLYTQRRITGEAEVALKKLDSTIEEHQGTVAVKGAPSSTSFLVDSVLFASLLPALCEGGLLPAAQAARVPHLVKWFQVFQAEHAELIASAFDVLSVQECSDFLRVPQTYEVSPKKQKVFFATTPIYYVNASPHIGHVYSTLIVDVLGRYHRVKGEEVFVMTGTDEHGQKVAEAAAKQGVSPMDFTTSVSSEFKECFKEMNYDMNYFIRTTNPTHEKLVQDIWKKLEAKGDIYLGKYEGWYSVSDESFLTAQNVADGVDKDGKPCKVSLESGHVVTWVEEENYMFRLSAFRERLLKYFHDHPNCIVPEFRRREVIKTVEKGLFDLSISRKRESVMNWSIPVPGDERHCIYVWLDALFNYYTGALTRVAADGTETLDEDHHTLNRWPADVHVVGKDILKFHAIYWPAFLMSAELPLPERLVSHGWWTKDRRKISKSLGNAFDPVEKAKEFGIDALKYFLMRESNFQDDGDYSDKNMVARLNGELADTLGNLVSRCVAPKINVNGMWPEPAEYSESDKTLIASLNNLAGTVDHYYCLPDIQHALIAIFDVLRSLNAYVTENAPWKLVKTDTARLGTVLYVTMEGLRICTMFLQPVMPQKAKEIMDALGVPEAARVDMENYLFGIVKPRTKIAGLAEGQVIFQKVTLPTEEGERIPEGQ
# Test: Leishmania donovani Methionine tRNA synthetase (LdMetRS):v7. Dose response assay
# Format: functional
# Design: conc 80 nM, time 150 minutes
structure (smiles),measurement,setting,value
COCCN(CC1CC1)c1nc(CCN)nc2sc(C)c(C)c12,PXC50,MAX_EFFECT 32.65306122,< 4
same,PXC50,MAX_EFFECT 36.11111111,< 4
CS(=O)(=O)N1CCN(c2ccc3ccc(C(=O)NCCO)cn23)CC1,PXC50,MAX_EFFECT 34.44976077,< 4
same,PXC50,MAX_EFFECT 46.06946984,< 4
Cc1sc2nc(-c3cccs3)nc(N(C)CC(=O)N3CCCC3)c2c1C,PXC50,MAX_EFFECT 37.40458015,< 4
same,PXC50,MAX_EFFECT 42.06549118,< 4
Cc1cc2ccc(N3CCN(S(C)(=O)=O)CC3)n2cc1C(=O)NC1CCCC1,PXC50,MAX_EFFECT 43.22916667,< 4
same,PXC50,MAX_EFFECT 44.29824561,< 4
Cc1nc(N2CCC3(CC2)OCCO3)c2c(-c3cccs3)csc2n1,PXC50,MAX_EFFECT 10.43256997,< 4
same,PXC50,MAX_EFFECT 13.35012594,< 4
Cc1nc(N2C[C@@H](CN3CCCN(C)CC3)[C@@H](CO)C2)c2ccsc2n1,PXC50,MAX_EFFECT 12.53263708,< 4
same,PXC50,MAX_EFFECT 15.40469974,< 4
CNc1nc(C)nc(N2CCc3cc(C(=O)NCc4ccc(-c5nccn5C)cc4Cl)ccc32)n1,PXC50,MAX_EFFECT 28.67132867,< 4
same,PXC50,MAX_EFFECT 30.23255814,< 4
CCOC(=O)c1sc2nc(C)nc(NC3CCN(C4CC4)CC3)c2c1C,PXC50,MAX_EFFECT 19.59798995,< 4
same,PXC50,MAX_EFFECT 24.32432432,< 4
Cc1nc(N2CC[C@@H](O)C2)c2c(-c3cccs3)csc2n1,PXC50,MAX_EFFECT -2.07253886,< 4
same,PXC50,MAX_EFFECT -3.723404255,< 4
CCc1nc(N2CCC(C(=O)O)CC2)c2c3c(sc2n1)CCC3,PXC50,MAX_EFFECT 11.47540984,< 4
same,PXC50,MAX_EFFECT 12.29946524,< 4
CC(C)C[C@H](N)COc1ccccc1-c1ccccn1,PXC50,MAX_EFFECT 10.44776119,< 4
same,PXC50,MAX_EFFECT 11.38716356,< 4
Cc1nc(N[C@@H](Cc2ccccc2)C(=O)O)c2c3c(sc2n1)CCCC3,PXC50,MAX_EFFECT 23.48484848,< 4
same,PXC50,MAX_EFFECT 27.55102041,< 4
Nc1noc2ccc(-c3cnc4ccc(NCCN5CCC(F)(F)CC5)nn34)cc12,PXC50,MAX_EFFECT 10.96491228,< 4
same,PXC50,MAX_EFFECT 13.23155216,< 4
COCCNc1nc(N2CCCC2)nc2sc3c(c12)CCCC3,PXC50,MAX_EFFECT 20.83333333,< 4
same,PXC50,MAX_EFFECT 36.40350877,< 4
Oc1c(Cl)cc(Cl)cc1CNc1nccs1,PXC50,MAX_EFFECT 15.39923954,< 3
same,PXC50,MAX_EFFECT 20.51835853,< 3
CC(=O)N1CCCC(NC(=O)c2ccc3ccc(N4CCN(S(C)(=O)=O)CC4)n3c2)C1 (stereo not given),PXC50,"BOTTOM 3.656156878, HILLSLOPE 2.486754691, MAX_EFFECT 66.17915905, TOP 66.88204214",4.81
same,PXC50,"BOTTOM -4.526143978, HILLSLOPE 1.702686974, MAX_EFFECT 60.76555024, TOP 62.80104332",5
Cc1nc(N2CC[C@@H](O)C2)c2c3c(sc2n1)CCCC3,PXC50,MAX_EFFECT 8.838383838,< 4
same,PXC50,MAX_EFFECT 10.20408163,< 4
O=c1cc(NCCCNCc2c[nH]c3ccc(Br)cc23)[nH]c2ccccc12,PXC50,"BOTTOM 0.0, HILLSLOPE 1.551467474, MAX_EFFECT 106.0606061, TOP 104.4534441",5.79
same,PXC50,"BOTTOM 0.546192845, HILLSLOPE 1.22385612, MAX_EFFECT 106.0465116, TOP 107.4209254",5.79
Nc1nc(CSc2nnc[nH]2)nc2sc3c(c12)CCCC3,PXC50,MAX_EFFECT 21.33333333,< 4
same,PXC50,MAX_EFFECT 26.98412698,< 4
CC(C)C[C@H]1COc2ccccc2C(c2ccccc2)=N1,PXC50,MAX_EFFECT 7.8891258,< 4
same,PXC50,MAX_EFFECT 10.97308489,< 4
CCc1nc(NCCCC(=O)O)c2cc(CC)sc2n1,PXC50,MAX_EFFECT 11.55778894,< 4
same,PXC50,MAX_EFFECT 13.02211302,< 4
Cc1sc2nc(-c3cccnc3)nc(N3CCCC(CO)C3)c2c1C (stereo not given),PXC50,"BOTTOM 0.693465662, HILLSLOPE 1.473836838, MAX_EFFECT 56.47668394, TOP 100.0",4.07
same,PXC50,"BOTTOM -1.655591932, HILLSLOPE 1.509629481, MAX_EFFECT 54.25531915, TOP 100.0",4.06
CCOC(=O)c1cnn(-c2nc(C)nc3sc4c(c23)CCC(C)C4)c1N (stereo not given),PXC50,MAX_EFFECT 8.465608466,< 4
same,PXC50,MAX_EFFECT 9.066666667,< 4
Cc1nc(NCCCNS(C)(=O)=O)c2c3c(sc2n1)CCC3,PXC50,MAX_EFFECT 6.914893617,< 4
same,PXC50,MAX_EFFECT 9.844559585,< 4
O=C1CN(c2nc(-c3cccnc3)nc3sc4c(c23)CCCC4)CCN1,PXC50,MAX_EFFECT 24.0,< 4
same,PXC50,MAX_EFFECT 26.98412698,< 4
CS(=O)(=O)N1CCN(c2ccc3ccc(C(=O)NC4Cc5ccccc5C4)cn23)CC1,PXC50,"BOTTOM 1.298239116, HILLSLOPE 2.724135748, MAX_EFFECT 51.19617225, TOP 47.98570818",5.08
same,PXC50,"BOTTOM 7.56395186, HILLSLOPE 1.844448201, MAX_EFFECT 55.57586837, TOP 59.35407924",4.75
O=C(O)C1CCCN1c1nc(-c2ccc(Cl)cc2)cc(C(F)(F)F)n1 (stereo not given),PXC50,MAX_EFFECT 7.310704961,< 4
same,PXC50,MAX_EFFECT 9.138381201,< 4
O=C(NCC1(O)CCC(F)(F)CC1)c1cc(=O)c2cc(O)ccc2o1,PXC50,MAX_EFFECT 6.858054226,< 4
same,PXC50,MAX_EFFECT 7.869481766,< 4
Cc1nc(NCCCS(N)(=O)=O)c2c3c(sc2n1)CCC3,PXC50,MAX_EFFECT 5.319148936,< 4
same,PXC50,MAX_EFFECT 8.29015544,< 4
CN1CCC(CNC(=O)c2ccc3ccc(N4CCN(S(C)(=O)=O)CC4)n3c2)CC1,PXC50,"BOTTOM 1.275548684, HILLSLOPE 2.230174864, MAX_EFFECT 66.02870813, TOP 65.69793646",4.77
same,PXC50,"BOTTOM -0.677256268, HILLSLOPE 1.919543897, MAX_EFFECT 70.20109689, TOP 75.47637091",4.69
